# Experimental data: PubChem BioAssay AID1745853 (National Center for Advancing Translational Sciences (NCATS), 2022)
# In all, about 25,000 compounds went through this assay and about 970 (3.9%) were called active. Roughly 8% stayed inconclusive and do not appear here. The rule behind the calls is not given here. For the sample, actives were picked, then their nearest neighbours and some compounds at random.
# What was measured:
# Assay in all cases: Primary Screen for Target Class Profiling of Small Molecule Inhibitors of Methyltransferases
# [1] = target: Catechol O-methyltransferase (Homo sapiens) (UniProt P21964); conditions: purified enzyme, MTase-Glo SAH luminescence; activity change, negative = inhibition: at 40 µM, stronger effect = lower value; outcome: 40 uM
# Text: (§1) PI: Matthew D. Hall Ph.D. and Quinlin M. Hanson Ph.D.
# (§2) National Center for Advancing Translational Sciences (NCATS)
# (§3) National Institute of Health (NIH), Rockville, MD
# (§4) Target class profiling (TCP) is a chemical biology approach amenable to investigating understudied biological targets. TCP is achieved by developing a generalizable assay platform and applying it to screen a curated set of compound libraries against representative members of a target class. Small molecule methyltransferases (SMMTase) are a subclass of methyltransferase that act on metabolites to modulate signaling pathways, metabolize xenobiotics, or balance the available methyl pool. We screened four curated libraries totaling 27,574 unique compounds against the SMMTases nicotinamide N-methyltransferase (NNMT), phenylethanolamine N-methyltransferase (PNMT), histamine N-methyltransferase (HNMT), glycine N-methyltransferase (GNMT), catechol O-methyltransferase (COMT), and guanidinoacetate N-methyltransferase (GAMT). The data generated by this TCP can be leveraged for informed tool molecule development. For example, in the associated publication we identified a chemotype of HNMT-selective inhibitors. Additionally, we identified a putative SMMTase-selective inhibitor with potential as a tool molecule for studying broader methyltransferase biology.
# (§5) High-through put screening assays were developed at the National Center for Advancing Translational Science (NCATS) for the enzymes NNMT, PNMT, HNMT, GNMT, COMT, and GAMT. Enzymatic activity was measured as a function of SAM cofactor conversion using the MTase Glo kit (Promega) for all enzymes. All assays were performed in 1536-well format with substrates and SAM concentrations at KM values. Enzyme concentration and assay timing were optimized for 10-20% SAM conversion. Initial screening of 27,574 compounds was done as single-point assays using the highest compound concentration (40 uM). […] These compounds were replated in 11-point dose response and assayed against NNMT, PNMT, HNMT, GNMT, COMT, GAMT, and a counter-assay. The IC50 and efficacy (maximal response) values were determined for each dose-response curve. These values are also accounted for in the area under the curve (AUC) values.
# (§6) PROTOCOL TABLE (as described by Inglese J, Shamu CE and Guy RK. 2007)
# (§7) SEQUENCE No. (e.g., 1, 2, 3, etc.); […] (e.g., Cells, Incubation, Reagent, etc.); VALUE; DESCRIPTION.
# (§8) 1; Reagent; 2 uL; SMMTase Enzyme (2x) in reaction buffer, columns 1- 48.
# (§9) 2; Reagent; 1 uL; SAM (4x) in reaction buffer, columns 1-48.
# (§10) 3; Controls; 23 nL; DMSO in column 4; sinefungin in DMSO (0 uM - 40 uM) in 7-point 1:2 dilution series (n = 2) in column 2.
# (§11) 4; Compounds; 23 nL; Columns 5-48.
# (§12) 5; Reagent; 1 uL; Substrate (4x) in reaction buffer, columns 2-48.
# (§13) 6; Time; 20-30 min; Incubation.
# (§14) 7; Reagent; 1 uL; MTase-Glo reagent (5X), columns 1-48.
# (§15) 8; Time; 30 min; Incubation.
# (§16) 9; Reagent; 5 uL; MTase-Glo Detection reagent, columns 1-48.
# (§17) 10; Time; 30 min; Incubation, luminescence evolution.
# (§18) 11; Detection; Luminescence; ViewLux uHTS Microplate Imager (PerkinElmer).
# (§19) NOTES (numbers refer to Sequence numbers above)
# (§20) 1, 2, 5. White Medium Binding Greiner 1536-well plates (Cat #789175-F, Greiner Bio-One, Monroe, NC); Reaction buffer: 50 mM Tris, pH 8.0, 3 mM MgCl2, 1 mM EDTA, 50 mM NaCl, 1 mM DTT, and 0.1 mg/mL BSA. Evaporation was prevented by covering assay plates with metal lids containing holes to allow gas diffusion.
# (§21) 1. Six SMMTase were profiled: HNMT, GNMT, PNMT, COMT, NNMT, GAMT
# (§22) 5. The corresponding substrate was used for each enzyme: HNMT - 5.3 uM Histamine; GNMT - >500 uM Glycine; PNMT - 16.2 uM Norephinephrine; COMT - 13.7 uM Norephinephrine; NNMT - 3.8 uM Nicotinamide; GAMT - 2.5 uM Guanidinoacetate.6, 8, 10. Room temperature
# (§23) 6. Final reaction conditions: 10 nM COMT, 5 uM SAM, 15 uM norepinephrine, 50 mM Tris, pH 8.0, 3 mM MgCl2, 1 mM EDTA, 50 mM NaCl, 1 mM DTT, and 0.1 mg/mL BSA; refer to tables 2 and S1 for specific timing.
# 8. […]
# [2] = target: Glycine N-methyltransferase (Homo sapiens) (UniProt Q14749); conditions: purified enzyme, MTase-Glo SAH luminescence; measured here: GNMT inhibition; at 40 µM; stronger effect = lower value
# Text: as §1, §2, §3, §4, §5, §6, §7, §8, §9, §10, §11, §12, §13, §14, §15, §16, §17, §18, §19, §20, §21, §22, §23
# 8. […]
# [3] = target: Guanidinoacetate N-methyltransferase (Homo sapiens) (UniProt Q14353); conditions: purified enzyme, MTase-Glo SAH luminescence; measured here: GAMT inhibition; at 40 µM; stronger effect = lower value
# Text: as §1, §2, §3, §4, §5, §6, §7, §8, §9, §10, §11, §12, §13, §14, §15, §16, §17, §18, §19, §20, §21, §22, §23
# 8. […]
# [4] = target: Histamine N-methyltransferase (Homo sapiens) (UniProt P50135); conditions: purified enzyme, MTase-Glo SAH luminescence; measured here: HNMT inhibition; at 40 µM; stronger effect = lower value
# Text: as §1, §2, §3, §4, §5, §6, §7, §8, §9, §10, §11, §12, §13, §14, §15, §16, §17, §18, §19, §20, §21, §22, §23
# 8. […]
# [5] = target: Nicotinamide N-methyltransferase (Homo sapiens) (UniProt P40261); conditions: purified enzyme, MTase-Glo SAH luminescence; measured here: NNMT inhibition; at 40 µM; stronger effect = lower value
# Text: as §1, §2, §3, §4, §5, §6, §7, §8, §9, §10, §11, §12, §13, §14, §15, §16, §17, §18, §19, §20, §21, §22, §23
# 8. […]
# [6] = target: Phenylethanolamine N-methyltransferase (Homo sapiens) (UniProt P11086); conditions: purified enzyme, MTase-Glo SAH luminescence; measured here: PNMT inhibition; at 40 µM; stronger effect = lower value
# Text: as §1, §2, §3, §4, §5, §6, §7, §8, §9, §10, §11, §12, §13, §14, §15, §16, §17, §18, §19, §20, §21, §22, §23
# 8. […]
# % is set by controls: 0 for no effect and ±100 for the full control effect.
# Glycine N-methyltransferase (Homo sapiens), sequence (Q14749 whole entry, looked up): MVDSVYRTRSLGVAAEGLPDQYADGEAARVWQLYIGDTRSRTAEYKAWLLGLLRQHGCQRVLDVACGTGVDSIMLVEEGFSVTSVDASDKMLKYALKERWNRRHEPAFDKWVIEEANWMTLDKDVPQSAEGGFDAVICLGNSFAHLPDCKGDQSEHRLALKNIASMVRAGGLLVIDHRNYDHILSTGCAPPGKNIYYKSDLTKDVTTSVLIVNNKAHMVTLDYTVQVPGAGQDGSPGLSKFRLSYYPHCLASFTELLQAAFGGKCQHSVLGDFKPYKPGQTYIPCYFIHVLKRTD
# Nicotinamide N-methyltransferase (Homo sapiens), sequence (P40261 whole entry, looked up): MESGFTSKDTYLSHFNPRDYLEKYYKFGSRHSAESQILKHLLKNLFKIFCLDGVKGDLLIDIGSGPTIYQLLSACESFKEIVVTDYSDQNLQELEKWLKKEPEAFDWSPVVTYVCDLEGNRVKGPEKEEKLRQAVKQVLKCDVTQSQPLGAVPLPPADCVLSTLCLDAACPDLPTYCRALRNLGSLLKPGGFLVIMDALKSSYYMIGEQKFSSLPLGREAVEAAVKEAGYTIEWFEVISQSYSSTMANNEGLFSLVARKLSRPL
# Catechol O-methyltransferase (Homo sapiens), sequence (P21964 whole entry, looked up): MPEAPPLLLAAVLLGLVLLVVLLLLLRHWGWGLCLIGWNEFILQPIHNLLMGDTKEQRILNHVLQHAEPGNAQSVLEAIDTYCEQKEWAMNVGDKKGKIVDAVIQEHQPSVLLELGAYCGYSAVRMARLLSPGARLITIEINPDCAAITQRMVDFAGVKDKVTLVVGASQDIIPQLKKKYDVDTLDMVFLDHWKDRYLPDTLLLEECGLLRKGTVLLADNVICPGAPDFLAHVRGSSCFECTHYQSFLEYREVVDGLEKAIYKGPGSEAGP
# Histamine N-methyltransferase (Homo sapiens), sequence (P50135 whole entry, looked up): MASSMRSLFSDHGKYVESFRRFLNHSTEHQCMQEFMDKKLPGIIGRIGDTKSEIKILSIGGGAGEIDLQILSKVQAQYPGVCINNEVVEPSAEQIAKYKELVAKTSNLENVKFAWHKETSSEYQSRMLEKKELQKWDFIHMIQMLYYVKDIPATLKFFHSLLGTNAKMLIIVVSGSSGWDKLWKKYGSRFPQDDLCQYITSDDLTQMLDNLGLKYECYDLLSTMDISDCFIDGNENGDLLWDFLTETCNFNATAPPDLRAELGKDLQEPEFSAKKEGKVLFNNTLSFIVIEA
# Phenylethanolamine N-methyltransferase (Homo sapiens), sequence (P11086 whole entry, looked up): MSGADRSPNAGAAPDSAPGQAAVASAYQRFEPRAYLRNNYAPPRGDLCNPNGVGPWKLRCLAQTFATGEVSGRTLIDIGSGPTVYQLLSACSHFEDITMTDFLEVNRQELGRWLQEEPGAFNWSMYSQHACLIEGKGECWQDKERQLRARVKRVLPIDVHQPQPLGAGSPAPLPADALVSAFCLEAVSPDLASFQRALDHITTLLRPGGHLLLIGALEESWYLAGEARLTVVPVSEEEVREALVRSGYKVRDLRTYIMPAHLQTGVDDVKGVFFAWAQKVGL
SMILES,"activity change, negative = inhibition [1]","activity change, negative = inhibition [2] [%]","activity change, negative = inhibition [3] [%]","activity change, negative = inhibition [4] [%]","activity change, negative = inhibition [5] [%]","activity change, negative = inhibition [6] [%]"
Cc1nc2c(c(NC3CC3)n1)CCN(C(=O)CCc1cccnc1)CC2,-0.626% (inactive),-3.41,-8.98,-2.51,-8.36,-4.07
NS(=O)(=O)c1ccc(F)c(C(=O)NCc2noc(-c3ccco3)n2)c1,-11.2% (inactive),-7.86,-7.24,-3.67,-12,-1.94
CNC(=O)c1ccccc1Nc1nc(Nc2ccc(N3CCOCC3)cc2OC)ncc1Cl,1.38% (inactive),-17.4,6.33,-0.939,-26.5,-6.85
CCCS(=O)(=O)N1CCCC(OCc2noc(C3CCOCC3)n2)C1 (stereo not drawn),-3.2% (inactive),-4.75,-6.9,-3.01,-9.35,-7.82
COc1ccc(C(=O)N2CCN(C(=O)N3CC4CC(C3)[C@H]3CCCC(=O)N3C4)CC2)c(OC)n1 (stereo partly drawn),1.98% (inactive),-0.248,0.955,0.52,-3.64,0.052
CC(C)(C)c1ccc(C(=O)Nc2cc(Cl)c(Br)cc2C(=O)O)cc1,-7.23% (active),-49.9,-17.8,-39.8,-69,-27.1
CCCN1C(=O)c2c(C(=O)NCc3ccc(OC(C)C)cc3)ncn2CC1(C)C(=O)NCc1ccccc1 (stereo not drawn),7.93% (inactive),0.786,0,10.9,0.527,8.93
COC(=O)CCc1cc2ccoc2c(OC)c1O[C@@H]1O[C@H](CO)[C@@H](O)[C@H](O)[C@H]1O,2.02% (inactive),2.54,4.92,10.2,-6.92,6.11
CCOC(=O)CC1(NC(=O)N2CCn3cccc3C2Cc2ccccc2)CCCCC1 (stereo not drawn),-25% (inactive),-7.26,-5.73,-9.85,-17.7,-40.7
CCCn1c(=O)c2cc(Cl)ccc2n2c(SCC(=O)Nc3cccc(Cl)c3)nnc12,-3.39% (inactive),-7.66,-0.122,1.87,-14,-4.95
COc1ccc(CN2C(=O)c3ccc(-c4ccco4)n3CC2(C)C(=O)NC2CCCCCC2)cc1 (stereo not drawn),-2.99% (inactive),-14.7,0.968,-7.66,-8.88,-4.52
COCCn1c(=O)c(C(=O)N2CCN(C(C)=O)CC2)nc2cccnc21,-9.78% (inactive),-6.01,-10.4,-3.36,-14,-5.78
COc1c(C)c(OCC=C(C)C)cc2c1C(=O)NC2=O,2.98% (inactive),1.17,8.39,6.71,-18,-15.7
Cn1nccc1C(=O)N1CCC(Cc2nc(C3CC3)n[nH]2)C1 (stereo not drawn),-2.8% (inactive),-3.99,-1.84,-1.69,-5.4,-4.14
COC[C@H]1NC(=O)CC[C@H]1C(=O)N1CCN(c2cccc(C)c2)CC1,-9.6% (inactive),-5.9,-7.51,-3.65,-13.6,-21.5
COCCn1c2c(c(=O)n1-c1ccccc1)CCN(Cc1cccc(C#N)c1)C2,-2.46% (inactive),-6.45,-6.81,-9.66,-7.68,-4.57
CC1(C(=O)NC2CCCCC2)Cn2c(nc3ccccc32)C(=O)N1CCCc1ccccc1 (stereo not drawn),-0.028% (inactive),-0.457,2.95,-0.222,2.79,-1.29
Cc1ccc(N2C(=O)c3cc(-c4ccco4)nn3CC2(C)C(=O)NC2CCCCC2)cc1Cl (stereo not drawn),-4.47% (inactive),-10.8,2.7,-6.61,-7.94,-7.34
O=C1N2CCCC2CN1C1CCN(Cc2ccsc2)CC1 (stereo not drawn),3.52% (inactive),-1.71,0.192,0.939,-3.94,6.61
CN(CCCNC(=O)CCCc1nnc2n3nc(-c4ccccc4)nc3c3ccccc3n12)Cc1ccccc1,-4.54% (active),-16.6,1.44,-57.9,0.458,-4.78
CC(C)Cn1c(=O)c2ccccc2n2c(CCC(=O)N3CCN(c4cccc(Cl)c4)CC3)nnc12,-9.54% (active),-27.4,-4.12,-10.4,-53.7,-12.4
CC(C)CNc1ccnc(NCc2csc(-c3ccccc3)n2)n1,-4.4% (active),-6.48,6.91,-83.3,-36.8,-16.1
Cc1cc2c(F)c(Oc3ncnn4cc(OCC(C)O)c(C)c34)ccc2[nH]1 (stereo not drawn),3.68% (inactive),3.84,9.85,8.7,-17.3,-3.09
